Reference: PubChem BioAssay (Tox21)
Where “and” joins values, the source holds several entries; their conditions need not be identical. Identical values can stand only once. Results filed as inconclusive are left out. Calls of active or inactive are those of the source. Unless noted, calls follow the shape of the dose curve; as a rule, active = well fitted curve in the direction sought with a large enough effect in the repeat runs; inconclusive = weak or mixed curves; inactive = no such curve, though single readings can be large; an effect the other way counts as inactive or inconclusive.

Key:
[1] = qHTS assay to identify small molecule agonists of the AP-1 signaling pathway - cell viability counter screen (AID 1159525; calls by dose curve; also: nearly all actives have a fitted effect of over 55% in size; also: potency is read from the fitted curve at half-maximal effect)
Outline: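 Same-well cytotoxicity counter screen of the Tox21 10K library in ME-180 cells. The readout is ATP-dependent luminescence after 5 h compound treatment. Data are normalised to DMSO and tetra n-octyl ammonium bromide controls.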

[2] = target: Retinoic acid receptor RXR-alpha (Homo sapiens) (UniProt P19793); experiment: qHTS assay to identify small molecule agonists of the RXR signaling pathway (AID 1159527; calls by dose curve; also: % is scaled to controls: 0 for no effect and ±100 for the full control effect; nearly all actives have a fitted effect of over 35% in size)
Retinoic acid receptor RXR-alpha (Homo sapiens), sequence (P19793 whole entry, looked up): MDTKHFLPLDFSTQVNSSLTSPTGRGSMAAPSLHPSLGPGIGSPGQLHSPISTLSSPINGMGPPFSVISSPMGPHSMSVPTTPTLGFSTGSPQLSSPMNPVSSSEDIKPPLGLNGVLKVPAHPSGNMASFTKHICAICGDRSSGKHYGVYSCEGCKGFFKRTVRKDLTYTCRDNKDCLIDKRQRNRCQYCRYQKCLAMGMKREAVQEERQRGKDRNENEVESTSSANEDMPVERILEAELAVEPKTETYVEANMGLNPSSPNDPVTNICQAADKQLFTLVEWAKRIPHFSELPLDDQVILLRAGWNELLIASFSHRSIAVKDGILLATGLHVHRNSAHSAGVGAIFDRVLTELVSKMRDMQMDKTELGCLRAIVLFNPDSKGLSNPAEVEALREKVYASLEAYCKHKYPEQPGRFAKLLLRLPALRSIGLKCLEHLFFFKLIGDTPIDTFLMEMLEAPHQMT
Outline: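 Compounds in DMSO were added to RXR-alpha-UAS-bla HEK 293T cells kept in 2% charcoal-stripped serum, and incubated 16 hr at 37 C with 5% CO2. Reporter signal came from a 2 hr B/G FRET substrate step.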

[3] = qHTS assay to identify small molecule antagonists of the estrogen related receptor (ERR) signaling pathway from Tox21 library - cell viability counter screen (AID 1224834); also: nearly all actives have a fitted effect of over 30% in size; also: potency is read from the fitted curve at half-maximal effect
Outline: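 In this quantitative HTS format, ERR cells receive compounds in DMSO and are incubated for 17.5 h at 37 C. Live-cell protease activity is then detected with CellTiter-Fluor.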

[4] = qHTS assay to identify small molecule agonists of the constitutive androstane receptor (CAR) signaling pathway - cell viability counter screen (AID 1224836); also: nearly all actives have a fitted effect of over 45% in size; also: potency is read from the fitted curve at half-maximal effect
Outline: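 Double-stable HepG2 hepatoma cells (hCAR plus CYP2B6-2.2kb) are treated for 23 h at 37 C with test compounds in 15-point concentration series. PK11195 at 0.75 uM final is co-added. Cell viability is quantified by CellTiter-Fluor.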

[5] = qHTS assay to identify small molecule antagonists of the constitutive androstane receptor (CAR) signaling pathway - cell viability counter screen (AID 1224837); also: nearly all actives have a fitted effect of over 45% in size; also: potency is read from the fitted curve at half-maximal effect
Outline: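 In quantitative HTS format, compounds at 15 concentrations were applied to HepG2 cells double-transfected with hCAR and CYP2B6-2.2kb under 50 nM CITCO stimulation; live-cell protease activity was read after 23 hr via CellTiter-Fluor.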

[6] = qHTS RealTime-Glo MT Cell Viability Assay in HepG2 cells - 24 hour (AID 1224867); also: nearly all actives have a fitted effect of over 50% in size; also: potency is read from the fitted curve at half-maximal effect
Outline: (§1)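 HepG2 suspension premixed with RealTime-Glo reagents is plated at 600 cells per well and left 5 h at 37 C/5% CO2. Compounds in DMSO then go in, and bioluminescence reflecting viable cell number is recorded over 40 h.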

[7] = A CellTox Green Cytotoxicity Assay to monitor cytotoxicity in HepG2 cells - 24 hour (AID 1224878); also: nearly all actives have a fitted effect of over 45% in size; also: potency is read from the fitted curve at half-maximal effect; as to Cytotoxicity: % is scaled to controls: 0 for no effect and ±100 for the full control effect
Outline: (§2)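 Fluorescent DNA-binding dye, 600 HepG2 cells/well, 5 h preincubation then compound in DMSO; same plates read at 0–40 h, 37 C.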

[8] = A CellTox Green Cytotoxicity Assay to monitor cytotoxicity in HepG2 cells - 40 hour (AID 1224879); also: nearly all actives have a fitted effect of over 40% in size; also: potency is read from the fitted curve at half-maximal effect
Outline: as §2

[9] = A CellTox Green Cytotoxicity Assay to monitor cytotoxicity in HEK293 cells - 8 hour (AID 1224884); also: nearly all actives have a fitted effect of over 35% in size; also: potency is read from the fitted curve at half-maximal effect
Outline: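 Homogeneous no-lysis format: HEK293 cell suspension mixed with CellTox Green reagent, seeded, incubated 5 h at 37 C/5% CO2, then dosed by pintool with compound in DMSO.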

[10] = qHTS RealTime-Glo MT Cell Viability Assay in HepG2 cells - 16 hour (AID 1224885); also: nearly all actives have a fitted effect of over 50% in size; also: potency is read from the fitted curve at half-maximal effect
Outline: as §1

[11] = qHTS assay to identify small molecule agonists of the sonic hedgehog signaling (Shh) pathway - cell viability counter screen (AID 1259366); also: nearly all actives have a fitted effect of over 50% in size; also: potency is read from the fitted curve at half-maximal effect
Outline: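 Compounds in DMSO were pin-transferred onto 3T3 Gli1-Luc cells that had settled 4hr; plates then stood 24hr at 37C and 5% CO2. One hour before the end, CellTiter-Fluor was added and fluorescence recorded.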

[12] = qHTS assay to identify small molecule antagonists of the sonic hedgehog signaling (Shh) pathway - cell viability counter screen (AID 1259367); also: nearly all actives have a fitted effect of over 55% in size; also: potency is read from the fitted curve at half-maximal effect
Outline: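 Tox21 library chemicals were tested on a Gli1-Luc NIH/3T3 clone (2,000 cells/well) stimulated by conditioned medium; viability was quantified as fluorescence from CellTiter-Fluor reagent added at 23 hr.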

[13] = qHTS assay to identify small molecule agonists of the estrogen receptor alpha (ER-alpha) signaling pathway in the presence of an antagonist - cell viability counter screen (AID 1259386);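 also: series mostly up to about 92 µM; cells exposed to compounds for 22 h at 37 °C before the viability read; % is scaled to controls: 0 for no effect and ±100 for the full control effect; nearly all actives have a fitted effect of over 30% in size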
Outline: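 Steps: 5-day stripped-FBS culture; seed and incubate 24hr; add ICI-182,780 (10.0nM final); pin 15-point compound titration; incubate 22hr at 37C; add CellTiter-Fluor at 21hr; read fluorescence.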

[14] = qHTS assay to identify small molecule antagonists of the TGF-beta/Smad signaling pathway - cell viability counter screen (AID 1346824); also: % is scaled to controls: 0 for no effect and ±100 for the full control effect; nearly all actives have a fitted effect of over 50% in size
Outline: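 SBE-bla HEK 293T cells, incubated overnight, then compound plus 0.25 ng/mL TGF-beta1 (stock added) for 5 hr at 37 C. Viability was read in the same wells by CellTiter-Glo luminescence after 30 min at room temperature.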

[15] = qHTS assay to identify small molecule agonists of the TGF-beta/Smad signaling pathway - cell viability counter screen (AID 1346829); also: top concentration of the series differs between compounds; % is scaled to controls: 0 for no effect and ±100 for the full control effect; nearly all actives have a fitted effect of over 45% in size
Outline: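 Same-well cytotoxicity: CellTiter-Glo added after the 2 hr room-temperature beta-lactamase substrate step, luminescence measured 30 min later; cells had 5 hr of compound at 37 C.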

[16] = target: Nuclear receptor subfamily 1 group I member 2 (Homo sapiens) (UniProt O75469); experiment: Human pregnane X receptor (PXR) small molecule agonists, qHTS assay (AID 1346982); also: nearly all actives have a fitted effect of over 35% in size; also: potency is read from the fitted curve at half-maximal effect; as to activation: % is scaled to controls: 0 for no effect and ±100 for the full control effect
Nuclear receptor subfamily 1 group I member 2 (Homo sapiens), sequence (O75469 whole entry, looked up): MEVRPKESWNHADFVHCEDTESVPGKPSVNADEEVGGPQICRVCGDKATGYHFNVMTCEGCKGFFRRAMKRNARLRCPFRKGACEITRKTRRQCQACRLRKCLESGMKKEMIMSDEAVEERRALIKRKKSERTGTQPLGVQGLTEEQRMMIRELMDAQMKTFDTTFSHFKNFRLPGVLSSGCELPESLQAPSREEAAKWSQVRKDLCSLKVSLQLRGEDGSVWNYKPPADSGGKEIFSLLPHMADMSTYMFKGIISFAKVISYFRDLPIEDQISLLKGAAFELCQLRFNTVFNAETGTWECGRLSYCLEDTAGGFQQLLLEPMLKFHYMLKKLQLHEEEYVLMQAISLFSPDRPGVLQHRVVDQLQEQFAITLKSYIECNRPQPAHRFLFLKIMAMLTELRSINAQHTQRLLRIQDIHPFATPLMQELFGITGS
Outline: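 After plating in 5% charcoal-stripped FBS and a 5 hr rest, PXR-Luc HepG2 cells received compounds in DMSO. Following 24 hr at 37 C, ONE-Glo was added and light output read.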

[17] = target: Cytochrome P450 2C19 (Homo sapiens) (UniProt P33261); experiment: Cytochrome P450 Family 2 Subfamily C Member 19 (CYP2C19) small molecule antagonists: luciferase reporter qHTS assay (AID 1671197); also: potency is read from the fitted curve at half-maximal effect; nearly all actives have a fitted effect of over 65% in size
Cytochrome P450 2C19 (Homo sapiens), sequence (P33261 whole entry, looked up): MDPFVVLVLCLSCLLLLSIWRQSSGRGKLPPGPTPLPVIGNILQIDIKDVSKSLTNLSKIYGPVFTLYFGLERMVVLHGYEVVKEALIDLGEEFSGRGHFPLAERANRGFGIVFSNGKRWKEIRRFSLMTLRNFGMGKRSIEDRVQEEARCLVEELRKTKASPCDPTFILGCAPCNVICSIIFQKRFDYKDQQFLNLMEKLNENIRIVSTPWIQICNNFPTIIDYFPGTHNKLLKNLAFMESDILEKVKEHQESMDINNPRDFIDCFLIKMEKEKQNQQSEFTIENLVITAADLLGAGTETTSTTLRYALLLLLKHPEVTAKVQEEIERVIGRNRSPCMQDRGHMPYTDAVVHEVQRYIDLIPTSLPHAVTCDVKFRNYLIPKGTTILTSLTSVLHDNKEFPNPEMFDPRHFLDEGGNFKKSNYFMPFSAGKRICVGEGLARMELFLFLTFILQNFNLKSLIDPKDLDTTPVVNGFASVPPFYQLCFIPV
Outline: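 Quantitative high-throughput screen of the Tox21 library using CYP2C19 with proluciferin substrate. Reaction: NADPH regeneration, 37C, 1 h, after 10 min compound preincubation at room temperature. Readout: luminescence.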

[18] = target: Luciferin 4-monooxygenase (Photinus pyralis) (UniProt P08659); experiment: qHTS assay to identify small molecule inhibitors of firefly luciferase (AID 1224835); also: nearly all actives have a fitted effect of over 25% in size; also: potency is read from the fitted curve at half-maximal effect
Luciferin 4-monooxygenase (Photinus pyralis), sequence (P08659 whole entry, looked up): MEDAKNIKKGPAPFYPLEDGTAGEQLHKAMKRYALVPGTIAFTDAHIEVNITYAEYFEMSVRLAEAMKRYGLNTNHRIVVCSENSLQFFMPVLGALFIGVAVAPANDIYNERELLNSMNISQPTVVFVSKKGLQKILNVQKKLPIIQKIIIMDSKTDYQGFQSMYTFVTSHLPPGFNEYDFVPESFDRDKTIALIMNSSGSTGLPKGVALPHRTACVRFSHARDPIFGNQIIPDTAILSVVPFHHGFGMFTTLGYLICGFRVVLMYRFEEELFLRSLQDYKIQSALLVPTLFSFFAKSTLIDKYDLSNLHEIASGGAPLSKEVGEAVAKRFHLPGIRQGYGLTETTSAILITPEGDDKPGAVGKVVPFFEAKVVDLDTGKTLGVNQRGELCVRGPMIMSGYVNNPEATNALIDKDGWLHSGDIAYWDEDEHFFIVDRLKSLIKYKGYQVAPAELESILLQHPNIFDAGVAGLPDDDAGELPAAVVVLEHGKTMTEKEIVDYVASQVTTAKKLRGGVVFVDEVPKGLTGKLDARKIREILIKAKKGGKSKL
Outline: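 Biochemical qHTS: compounds run as interplate titrations against purified firefly enzyme, with D-luciferin and ATP each at its KM concentration. Light output recorded by CCD imaging.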

[19] = qHTS RealTime-Glo MT Cell Viability Assay in HEK293 cells - 32 hour (AID 1224868)
Outline: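 Reads taken at 0, 8, 16, 24, 32 and 40 h from the same wells. HEK293 cells (600/well) carried RealTime-Glo reagents from seeding, with compound added after a 5 h settle at 37 C.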

[20] = target: Cytochrome P450 2C9 (Homo sapiens) (UniProt P11712); experiment: Cytochrome P450 Family 2 Subfamily C Member 9 (CYP2C9) small molecule antagonists: luciferase reporter qHTS assay (AID 1671198)
Cytochrome P450 2C9 (Homo sapiens), sequence (P11712 whole entry, looked up): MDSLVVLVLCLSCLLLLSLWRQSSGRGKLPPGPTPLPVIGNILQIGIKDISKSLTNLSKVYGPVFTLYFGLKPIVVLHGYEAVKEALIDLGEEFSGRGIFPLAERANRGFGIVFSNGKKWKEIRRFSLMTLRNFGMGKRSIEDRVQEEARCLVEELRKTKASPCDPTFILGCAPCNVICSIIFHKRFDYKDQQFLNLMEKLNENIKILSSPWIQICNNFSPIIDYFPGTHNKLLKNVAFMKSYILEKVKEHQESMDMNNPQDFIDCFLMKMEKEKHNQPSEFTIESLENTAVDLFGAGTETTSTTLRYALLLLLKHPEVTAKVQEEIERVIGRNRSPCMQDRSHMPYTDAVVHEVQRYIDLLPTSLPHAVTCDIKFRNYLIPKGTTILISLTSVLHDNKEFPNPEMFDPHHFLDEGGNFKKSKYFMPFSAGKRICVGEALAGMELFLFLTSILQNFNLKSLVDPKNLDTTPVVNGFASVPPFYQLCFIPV
Outline: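 P450-Glo proluciferin substrate with CYP2C9 enzyme; 10 min RT preincubation, then NADPH regeneration 1 h at 37C; luciferin detection reagent 20 min RT, luminescence in relative luminescence units.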

CNC(=O)Oc1cc(C)c(SC)c(C)c1
inactive: Potency [1] | Potency [2] | Potency [3] | Potency [4] | Potency [5] | Potency [6] | Potency [7] | Potency [8] | Potency [9] | Potency [10] | Potency [11] | Potency [12] | Potency [13] | Potency [14] | outcome [15]
active: Potency [16] 61.1 µM | Potency [17] 56.4 µM

CCCCC(CC)COC(=O)CCCCC(=O)OCC(CC)CCCC (configuration not stated)
inactive: Potency [2]

CN1CSC(=S)N(C)C1
active: Potency [3] 6.08 µM and 13.6 µM | Potency [4] 4.83 µM and 15.3 µM | Potency [5] 5.42 µM and 7.67 µM | Potency [6] 17.3 µM | Potency [19] 17.3 µM and 24.5 µM | Potency [7] 10.9 µM and 27.5 µM | Potency [8] 12.2 µM and 10.9 µM | Potency [11] 2.42 µM and 6.09 µM | Potency [12] 3.05 µM and 13.6 µM | Potency [16] 5.43 µM | Potency [17] 35.4 µM and 17.8 µM | Potency [20] 8.91 µM
inactive: Potency [18] | Potency [9] | Potency [10] | Potency [13] | Potency [14] | outcome [15]

O=S(=O)(C(Cl)(Cl)Cl)C(Cl)(Cl)Cl
active: Potency [1] 49 µM | Potency [3] 48.6 µM | Potency [18] 20 µM | Potency [4] 54.5 µM | Potency [5] 30.6 µM | Potency [6] 38.9 µM | Potency [19] 9.77 µM | Potency [7] 27.5 µM | Potency [8] 19.5 µM | Potency [9] 24.5 µM | Potency [10] 38.9 µM | Potency [11] 9.69 µM | Potency [12] 54.5 µM | Potency [17] 25.2 µM | Potency [20] 11.2 µM
inactive: Potency [13] | Potency [16]

COCCOC(=O)c1ccccc1C(=O)OCCOC
inactive: Potency [2]

O=C1OC(=O)c2c(Cl)c(Cl)c(Cl)c(Cl)c21
inactive: Potency [2]

Brc1c2ccccc2c(Br)c2ccccc12
inactive: activation [2] 1.52% [at 6.98 µM]

CCCCC(CC)COC(=O)c1ccc(C(=O)OCC(CC)CCCC)cc1 (configuration not stated)
inactive: Potency [2]
